Measured values published in PubChem BioAssay AID602428 (Sanford-Burnham Center for Chemical Genomics, 2012).
Screen size: about 2,500 compounds; about 980 (39%) were called active.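 How the source made its calls: active means mean inhibition at 5 µM reaching about 45% (limit read from the data); inactive means the rest.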 These entries were drawn from the full list.

Assay: Gli-SUFU pathway antagonists, confirmation, single concentration, luciferase luminescence, Sufu-KO-LIGHT cells (AID 602428);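 further: plate controls were DMSO-treated cells for no effect and wells lacking cells for full effect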
Settings: Gli luciferase reporter, at 5 µM, hits give high values

| SMILES | inhibition |
| --- | --- |
| CCOC(=O)c1cnc(-n2nc(C)cc2C)nc1NNc1cc(C)nc(-c2ccccc2)n1 | 53.6% (active) |
| CCC(Cc1ccccc1)NC(=O)C1CCCCC1 (stereo not drawn) | 6.07% (inactive) |
| O=C(Nc1ccnn1C1CCN(C/C=C/c2ccc(F)cc2)CC1)C1CCCC1 | 21.9% (inactive) |
| Cc1cc([N+](=O)[O-])c(-c2ccc(/C=N/n3cnnc3)o2)cc1Cl | 15.1% (inactive) |
| C=CCOC(=O)C1=C[C@@H](c2ccc3c(c2)OCO3)C[C@@H](OCCCCO)O1 | 28.9% (inactive) |
| Cc1nn(C)c(Cl)c1CN1CCC(n2nccc2NC(=O)C2CCCC2)CC1 | 14% (inactive) |
| COc1ccccc1/C=C/CN1CCC(CO)(Cc2ccccc2)CC1 | 12.3% (inactive) |
| O=C(Nc1nc2ccc([N+](=O)[O-])cc2s1)c1ccc(S(=O)(=O)N2CCCc3ccccc32)cc1 | 82.2% (active) |
| C/C(=N\NC(=O)Cc1ccc(Cl)cc1)c1ccccn1 | 86.9% (active) |
| O=c1c2ccccc2nc2n1C(CSCc1cccc(C(F)(F)F)c1)CS2 (stereo not drawn) | 67.6% (active) |
| COc1ccc(C(=O)NC2CCCc3c2cnn3-c2cccc(C)c2C)c(OC)n1 (stereo not drawn) | 51.3% (active) |
| CC(=O)Nc1cccc(OCC(=O)/C=C2\N(C)c3ccccc3C2(C)C)c1 | 54.9% (active) |
| CCNC(=S)N(CCN(CC)CC)Cc1cc2cc3c(cc2[nH]c1=O)OCO3 | 20.6% (inactive) |
| CCCCC(=O)NC(c1ccc(OC)c(OC)c1)c1ccc2cccnc2c1O (stereo not drawn) | 55% (active) |
| Cc1cc(NC(=O)c2cccc(N3C(=O)CCC3=O)c2)no1 | 20.1% (inactive) |
| COc1ccccc1CCNC(=O)C(=O)NCCC1CCCCN1S(=O)(=O)c1cccs1 (stereo not drawn) | 48.8% (active) |
| c1ccc(-n2nnnc2N2CCOCC2)cc1 | 6.89% (inactive) |
| CC(C)(CNC(=O)c1ccc(Cl)c(S(=O)(=O)N2CCc3ccccc3C2)c1)N1CCOCC1 | 22.8% (inactive) |
| COc1ccc(Cn2c(-c3ccc(Cl)cc3)c[n+]3ccccc23)cc1 | 63.2% (active) |
| Cc1cc(C(=O)CSc2nc(N)cc(=O)[nH]2)c(C)n1-c1cccc(F)c1 | 55.4% (active) |
| CCC1CCCCN1CCCNC(=O)Cn1nc(-c2ccccc2)ccc1=O (stereo not drawn) | 13.3% (inactive) |
| CCCCNc1nc2c(c(=O)n(C)c(=O)n2C)n1Cc1cccc(OC)c1 | 72.5% (active) |
| CNc1nnc(-c2ccco2)s1 | 23.3% (inactive) |
| Cc1onc(-c2ccccc2)c1C(=O)Nc1ccccc1C#N | 14.9% (inactive) |

| SMILES | inhibition |
| --- | --- |
| CCOC(=O)c1ccc(NC(=O)Cn2cnc3cc(C)c(C)cc32)cc1 | 76.1% (active) |
| CC(C)c1ccc(OCC(O)CN2CCN(c3ccccn3)CC2)cc1 (stereo not drawn) | 10.6% (inactive) |
| COc1cc(C(=O)OC2CCOC2=O)c([N+](=O)[O-])cc1OC (stereo not drawn) | 7.05% (inactive) |
| CCOc1ccc(-n2c(O)c(/C=N/c3ccnn3Cc3ccncc3)c3ccccc3c2=O)cc1 | 28% (inactive) |
| COCCn1c(CN2CCC(Cc3ccccc3)CC2)nc2c1c(=O)n(C)c(=O)n2C | 58.7% (active) |
| CN(C)c1cc[n+](Cc2ccccc2)cc1 | 53% (active) |
| O=[N+]([O-])c1ccc(N2CCN(CC(O)COc3ccccc3)CC2)cc1 (stereo not drawn) | 27.5% (inactive) |
| Cc1ccc(C)c(S(=O)(=O)N2CCN(c3ncnc4sccc34)CC2)c1 | 54% (active) |
| O=C1/C(=C/c2ccc(F)cc2)SC(=S)N1NS(=O)(=O)c1ccccc1 | 15.2% (inactive) |
| CC(=O)N1CCCc2cc(S(=O)(=O)N3CCCC(C(=O)N4CCN(c5cccc(Cl)c5)CC4)C3)ccc21 (stereo not drawn) | 66.9% (active) |
| Cc1cc2[nH]ncc2cc1NC(=S)NC(=O)c1ccccc1 | 6.93% (inactive) |
| C=CCn1c(SCC(=O)CC(=O)OCC)nc2cc(C(=O)N3CCC(C(N)=O)CC3)ccc2c1=O | 20.4% (inactive) |
| CC[n+]1c(C)n(-c2ccccc2)c2ccc(NC(C)=O)cc21 | 80.2% (active) |
| O=C(Nc1cc2c3c(c1)C1CCCC1CN3CC1CCCC21)c1ccc([N+](=O)[O-])cc1 (stereo not drawn) | 79% (active) |
| CN(C)CCN(C(=O)C1CCCCC1)c1nc2cc3c(cc2s1)OCO3 | 14.1% (inactive) |
| CC1CC2=C(CC1/C=N/NC(N)=S)C(C)(C)CCC2 (stereo not drawn) | 49.3% (active) |
| CC1(C)CC2CC(C)(CN2c2ncnc3ccc(Br)cc23)C1 (stereo not drawn) | 41.5% (inactive) |
| NS(=O)(=O)c1ccc(CCNC(=O)CCCn2c(SCC(=O)N3CCCC3)nc3ccsc3c2=O)cc1 | 8.32% (inactive) |
| COc1ccc(OC)c(Cc2cnc3nc(N)nc(N)c3c2C)c1 | 51.4% (active) |
| C/C(=N\Nc1ccc(Cl)nn1)c1ccccc1O | 47.1% (active) |
| COc1ccc(/C=N/N=C2/C(=O)Nc3ccccc32)cc1O | 21.9% (inactive) |
| CCCC1=Nc2cc(C(=O)NCc3ccco3)ccc2Sc2ccccc21 | 31.8% (inactive) |
| COc1ccccc1CNC(=O)C1CCN(c2nc3ccccc3o2)CC1 | 25.9% (inactive) |
| O=C1C=C(c2ccnc3cc(Cl)ccc23)C[C@@H](c2ccc3c(c2)OCO3)C1 | 61% (active) |

| SMILES | inhibition |
| --- | --- |
| COc1ccc(NS(=O)(=O)c2ccc(NC(C)=O)cc2)cc1OC | 51.5% (active) |
| COc1ccccc1C1C2=C(COC2=O)Nc2cc3c(cc21)OCO3 (stereo not drawn) | 48.7% (active) |
| C=CCOc1nc2c(c(=O)n(C)c(=O)n2C)n1Cc1ccc(Cl)cc1Cl | 50.9% (active) |
| CCN1/C(=C/C(=S)Nc2ccccc2)Sc2ccccc21 | 9.5% (inactive) |
| Brc1c(CSc2nncc3ccccc23)nc2ccccn12 | 12.7% (inactive) |
| O=C(NCCOCc1ccc(Cl)cc1)c1ncn[nH]1 | 9.09% (inactive) |
| COC(=O)Cc1[nH]n(-c2nc3ccccc3s2)c(=O)c1C(C)=Nc1ccc(OC)cc1 | 91.5% (active) |
| CCN(CC)CCNC(=O)c1ccc(NC(=O)c2cc(-c3ccncc3)nc3ccccc23)cc1 | 23% (inactive) |
| CCOc1ccc(-n2c(O)c(/C=N/Nc3nc(C)cc(C)n3)c3ccccc3c2=O)cc1 | 78.3% (active) |
| N#CC(C#N)=CN=c1ccn(Cc2ccc(Cl)cc2Cl)cc1 | 50.9% (active) |
| Nc1ccc(C(=O)N2CCN(S(=O)(=O)c3ccc(Cl)cc3)CC2)cc1[N+](=O)[O-] | 17.8% (inactive) |
| CC(=O)OCCC(C)C | 21.6% (inactive) |
| CN1C(CC(=O)Nc2ccc(Br)cc2)c2ccccc2CC1(C)C (stereo not drawn) | 11.3% (inactive) |
| CCOc1cccc(/C=N/NC(=S)NCCN2CCOCC2)c1O | 24.5% (inactive) |
| Cc1ccc(O)c(NC(=O)COc2cc(C)ccc2C)c1 | 76.8% (active) |
| O=C(CN1CCN(S(=O)(=O)c2cc(Cl)ccc2Cl)CC1)c1ccc(O)c(O)c1 | 22.3% (inactive) |
| CCN(CC)S(=O)(=O)c1ccc(Cl)c(C(=O)NC(C)C(c2cccs2)N2CCCC2)c1 (stereo not drawn) | 15.2% (inactive) |
| CN(C)C(CNC(=O)Cc1ccc([N+](=O)[O-])cc1)c1ccccc1 (stereo not drawn) | 16.5% (inactive) |
| Cc1ccc(-c2nc(CSCC(=O)NC3CCN(Cc4ccccc4)CC3)c(C)o2)cc1 | 23.9% (inactive) |
| CC(=O)/C(=N\Nc1ccc(Cl)cc1Cl)Sc1cccc2cccnc12 | 57.7% (active) |
| CNc1ccc(SC#N)cc1 | 13.2% (inactive) |
| CCc1ccc(C2C(C#N)=C(N)N(N3CCOCC3)C3=C2C(=O)CC(C)(C)C3)s1 (stereo not drawn) | 7.97% (inactive) |
| COc1ccc(OC)c(/C=N/NC(=O)c2ccc[n+](CC(=O)c3ccccc3)c2)c1 | 13.3% (inactive) |
| Cc1ccc(Nc2nc(N3CCOCC3)nc(N3CCOCC3)n2)cc1Cl | 33.3% (inactive) |

| SMILES | inhibition |
| --- | --- |
| C=CCC1(CC=C)CCCN1C(=O)c1cc(COc2ccc(-n3cncn3)cc2)on1 | 78.5% (active) |
| CC(=O)Nc1ccc(NC(=O)c2ccc3c(c2)C(=O)N(c2ccccc2C)C3=O)cc1 | 28.9% (inactive) |
| CCCOc1ccccc1C1CC(=O)Nc2cc3c(cc21)OCO3 (stereo not drawn) | 52.9% (active) |
| Cc1ccc(NC(=O)CN(C)CC(=O)Nc2cccc(F)c2)cc1[N+](=O)[O-] | 67.8% (active) |
| COc1cc(C(=O)OC(C)C(=O)NCC2CCCCC2)cc(NC(=O)c2ccco2)c1OC (stereo not drawn) | 13.1% (inactive) |
| CCCOc1ccc(Cc2c(Cl)nc(SC)nc2NC)cc1 | 60.5% (active) |
| COC(=O)c1ccccc1NC(=O)C1(S(=O)(=O)c2ccc(Cl)cc2)CC1 | 15.8% (inactive) |
| CCCc1nc(N)nc2c1C(=O)CC(C)(C)C2 | 16.9% (inactive) |
| Cc1ccc(S(=O)(=O)NC(C)C(=O)Nc2ccccc2C(=O)N2CCCC2)cc1 (stereo not drawn) | 14.3% (inactive) |
| COc1ccc2c(C)cc3nnnn3c2c1 | 17.3% (inactive) |
| Cc1cccc2nc(CSc3nc4[nH]ncc4c(=O)n3-c3cccc(Cl)c3)cc(=O)n12 | 64.1% (active) |
| O=C(O)c1ccc(N/N=C/c2ccc3ncccc3c2)cc1 | 61.1% (active) |
| Cc1ccc(S(=O)(=O)N2C[C@@H]3CCCC[C@@H]3[C@@H](C)[C@H]2c2cn(Cc3ccccc3)c3ccc(F)cc23)cc1 | 83.6% (active) |
| O=C(O)CCCn1cc(NC(=O)COc2cccc(Cl)c2)cn1 | 12.9% (inactive) |
| CCN(CC(=O)Nc1cc(Cl)ccc1C)C(=O)CSCc1ccc(C)cc1 | 28.9% (inactive) |
| O=C(CN1C(=O)c2ccccc2S1(=O)=O)N1CCc2ccccc21 | 57.7% (active) |
| Cc1ccccc1C(=O)NC(=S)Nc1ccc(N2CCN(C(=O)c3ccccc3)CC2)cc1 | 64.5% (active) |
| Cc1ccc(S(=O)(=O)N(Cc2cc3ccccc3[nH]c2=O)CC2CCCO2)cc1 (stereo not drawn) | 21.7% (inactive) |
| CCc1c(C)[nH]c(=S)c(C#N)c1C | 25.3% (inactive) |
| CC(=O)c1c(C)[nH]c(C(=O)OCC(=O)Nc2sc3c(c2C#N)CCCC3)c1C | 59% (active) |
| COc1ccccc1N1CCN(Cc2cc(OC)c3c(c2)OCO3)CC1 | 14.2% (inactive) |
